Data as given in the supplement of paper PMC10849652.
About 8,800 targets were measured; listed, in parts, are those with a hit and a random draw of the rest. About 0.5% of all pairs of compound and target were hits. Unmarked numbers belong to inactive results.

Key:
Assay in all cases: log2 fold change, soluble protein after heating vs DMSO (PISA); higher = thermal stabilisation; K562 lysate, 10 uM; active = over 0.2 and 3.5 SD of the protein, either way, in both replicates (recomputed)
erlotinib = compound: C#Cc1cccc(Nc2ncnc3cc(OCCOC)c(OCCOC)cc23)c1 [erlotinib]
Summary of the method: (§1)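 The values are log-two fold changes in thermal stability compared with solvent controls and come from duplicates. They were obtained by TMTpro 16plex LC-MS/MS, with channel sums equalised, on the supernatant after 21,000xg for 90 min. That supernatant came from crude K562 extract at 1 mg/mL protein treated with 10 μM compound for 30 min, heated for 3 min across 48°C-58°C, pooled and brought to 0.5% NP-40 at 4°C.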

[1] = compound: C/C(=N\NC(=O)C1=CC(=CC=C1)S(=O)(=O)N2CCOCC2)/C3=C(C=CC(=C3)Cl)O
Summary of the method: as §1

[2] = compound: C1=CC(=CC=C1C2=NC3=C(N2)C=C(C=C3)C(=O)N)OC4=CC=C(C=C4)Cl
Summary of the method: as §1

[3] = compound: C1=CC2=C(C=CC(=C2)/C=C\3/C(=O)NC(=NCC4=CC=CS4)S3)N=C1
Summary of the method: as §1

[4] = compound: C1=CC2=NC=CN=C2C=C1/C=C/3\C(=O)NC(=O)S3
Summary of the method: as §1

[5] = compound: C1=CC=C(C=C1)C2=NC(=C(N2)C3=CC=NC=C3)C4=CC(=C(C=C4)Cl)O
Summary of the method: as §1

[6] = compound: C1=CC=C2C(=C1)C3=NNC4=CC=CC(=C43)C2=O
Summary of the method: as §1

[7] = compound: C1CCN(C1)C(=O)NC2=CC=CC(=C2)NC3=NC=C(C(=N3)NCCC4=CN=CN4)Br
Summary of the method: as §1

[8] = compound: C1CN(CCC1(CC2=CC=C(C=C2)Cl)N)C3=NC=NC4=C3C=CN4
Summary of the method: as §1

IRAK-1-4 Inhibitor I = compound: C1COCCN1CCN2C3=CC=CC=C3N=C2NC(=O)C4=CC(=CC=C4)[N+](=O)[O-] [IRAK-1-4 Inhibitor I]
Summary of the method: as §1

ibrutinib = compound: C=CC(=O)N1CCC[C@@H](n2nc(-c3ccc(Oc4ccccc4)cc3)c3c(N)ncnc32)C1 [ibrutinib]
Summary of the method: as §1

[9] = compound: CC(=O)c1cnc2ccc(-c3cc(Cl)c(O)c(Cl)c3)nc2c1N[C@H]1CC[C@H](CN(C)C)CC1
Summary of the method: as §1

ralimetinib = compound: CC(C)(C)Cn1c(N)nc2ccc(-c3[nH]c(C(C)(C)C)nc3-c3ccc(F)cc3)nc21 [ralimetinib]
Summary of the method: as §1

[10] = compound: CC(C)(O)CC(=O)NCCn1ccc2ncnc(Nc3ccc(Oc4cccc(C(F)(F)F)c4)c(Cl)c3)c21
Summary of the method: as §1

[11] = compound: CC(C)C1=C2N=C(C=C(N2N=C1)NCC3=CC=CC=C3)NCCCCCCN
Summary of the method: as §1

[12] = compound: CC1=C(C(CC(=O)N1)C2=CC=C(C=C2)C(F)(F)F)C(=O)NC3=C(C=C4C(=C3)C=NN4)F
Summary of the method: as §1

[13] = compound: CC1=C(C2=C(C=C1)C(=O)C3=CC=CC=C3N2CCCN)C
Summary of the method: as §1

[14] = compound: CC1=C(C=C(C=C1)NC(=O)C2=CC(=CC=C2)C(C)(C)C#N)NC3=CC4=C(C=C3)N=CN(C4=O)C
Summary of the method: as §1

[15] = compound: CC1=C(C=C(C=C1)NC(=O)C2=CC(=CC=C2)N(C)C)NC(=O)C3=CC=C(C=C3)O
Summary of the method: as §1

[16] = compound: CC1=CC=C(C=C1)SC2=C3C=C(SC3=CN=C2)C(=O)N
Summary of the method: as §1

UniProt Q07666, sequence (Q07666 whole entry, looked up): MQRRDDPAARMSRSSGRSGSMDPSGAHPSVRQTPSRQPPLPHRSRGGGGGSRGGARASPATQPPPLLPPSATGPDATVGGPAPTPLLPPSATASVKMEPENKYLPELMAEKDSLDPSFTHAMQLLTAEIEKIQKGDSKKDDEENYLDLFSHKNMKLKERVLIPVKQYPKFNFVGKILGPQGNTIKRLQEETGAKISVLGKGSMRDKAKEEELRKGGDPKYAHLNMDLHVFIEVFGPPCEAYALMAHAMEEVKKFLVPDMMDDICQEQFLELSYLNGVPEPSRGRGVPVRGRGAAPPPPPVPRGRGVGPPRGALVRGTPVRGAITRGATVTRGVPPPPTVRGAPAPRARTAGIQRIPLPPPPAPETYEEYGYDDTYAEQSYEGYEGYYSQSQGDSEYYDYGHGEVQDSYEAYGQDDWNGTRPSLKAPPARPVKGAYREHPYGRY
UniProt Q13418, sequence (Q13418 whole entry, looked up): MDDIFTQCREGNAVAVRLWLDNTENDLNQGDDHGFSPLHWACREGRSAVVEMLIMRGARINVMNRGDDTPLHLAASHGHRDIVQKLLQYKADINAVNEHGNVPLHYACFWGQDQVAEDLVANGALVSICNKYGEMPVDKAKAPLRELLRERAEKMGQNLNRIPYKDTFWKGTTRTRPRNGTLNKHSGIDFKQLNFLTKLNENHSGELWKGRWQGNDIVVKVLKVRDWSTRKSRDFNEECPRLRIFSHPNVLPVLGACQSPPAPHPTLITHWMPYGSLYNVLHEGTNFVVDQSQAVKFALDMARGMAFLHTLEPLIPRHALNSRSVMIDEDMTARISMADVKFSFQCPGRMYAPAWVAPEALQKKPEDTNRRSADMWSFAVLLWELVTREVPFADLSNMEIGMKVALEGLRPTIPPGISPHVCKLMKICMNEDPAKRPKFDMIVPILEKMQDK
UniProt Q6P9B9, sequence (Q6P9B9 whole entry, looked up): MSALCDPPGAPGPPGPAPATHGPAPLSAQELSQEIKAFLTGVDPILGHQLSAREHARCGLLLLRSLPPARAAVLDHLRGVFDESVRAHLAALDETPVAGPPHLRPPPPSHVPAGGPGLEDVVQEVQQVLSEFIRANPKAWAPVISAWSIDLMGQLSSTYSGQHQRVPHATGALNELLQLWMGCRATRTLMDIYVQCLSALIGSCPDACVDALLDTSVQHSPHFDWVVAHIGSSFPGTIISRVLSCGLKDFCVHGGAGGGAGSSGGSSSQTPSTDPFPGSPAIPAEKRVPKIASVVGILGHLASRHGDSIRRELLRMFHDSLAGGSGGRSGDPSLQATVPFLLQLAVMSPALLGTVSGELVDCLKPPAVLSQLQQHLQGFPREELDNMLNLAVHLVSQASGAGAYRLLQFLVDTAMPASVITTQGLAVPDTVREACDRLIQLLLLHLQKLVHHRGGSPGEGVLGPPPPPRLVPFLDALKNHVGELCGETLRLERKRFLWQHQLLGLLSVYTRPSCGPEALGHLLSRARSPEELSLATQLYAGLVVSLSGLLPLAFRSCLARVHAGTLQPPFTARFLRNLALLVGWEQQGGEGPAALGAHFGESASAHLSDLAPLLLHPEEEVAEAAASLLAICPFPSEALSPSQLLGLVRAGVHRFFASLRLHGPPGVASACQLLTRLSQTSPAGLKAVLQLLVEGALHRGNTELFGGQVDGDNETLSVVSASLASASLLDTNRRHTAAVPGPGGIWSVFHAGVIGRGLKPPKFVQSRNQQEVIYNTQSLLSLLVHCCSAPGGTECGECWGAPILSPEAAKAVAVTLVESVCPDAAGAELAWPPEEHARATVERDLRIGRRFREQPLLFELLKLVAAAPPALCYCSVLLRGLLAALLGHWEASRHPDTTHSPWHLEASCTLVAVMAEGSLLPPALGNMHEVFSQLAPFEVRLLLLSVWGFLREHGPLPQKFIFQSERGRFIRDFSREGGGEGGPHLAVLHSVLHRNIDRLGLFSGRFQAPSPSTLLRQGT
UniProt P12081, sequence (P12081 whole entry, looked up): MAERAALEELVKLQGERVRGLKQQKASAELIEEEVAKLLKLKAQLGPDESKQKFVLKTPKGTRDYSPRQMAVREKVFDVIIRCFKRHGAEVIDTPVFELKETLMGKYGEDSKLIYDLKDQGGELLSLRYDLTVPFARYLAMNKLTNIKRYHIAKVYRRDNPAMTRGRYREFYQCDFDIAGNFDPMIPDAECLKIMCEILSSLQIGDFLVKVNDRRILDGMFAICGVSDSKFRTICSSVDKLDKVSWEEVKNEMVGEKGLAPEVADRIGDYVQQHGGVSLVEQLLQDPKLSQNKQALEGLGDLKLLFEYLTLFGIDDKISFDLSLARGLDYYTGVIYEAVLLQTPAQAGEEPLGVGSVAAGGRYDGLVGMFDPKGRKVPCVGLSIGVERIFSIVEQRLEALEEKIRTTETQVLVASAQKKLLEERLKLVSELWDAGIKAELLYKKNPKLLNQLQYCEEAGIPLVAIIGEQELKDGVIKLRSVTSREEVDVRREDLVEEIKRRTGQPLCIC
UniProt O75367, sequence (O75367 whole entry, looked up): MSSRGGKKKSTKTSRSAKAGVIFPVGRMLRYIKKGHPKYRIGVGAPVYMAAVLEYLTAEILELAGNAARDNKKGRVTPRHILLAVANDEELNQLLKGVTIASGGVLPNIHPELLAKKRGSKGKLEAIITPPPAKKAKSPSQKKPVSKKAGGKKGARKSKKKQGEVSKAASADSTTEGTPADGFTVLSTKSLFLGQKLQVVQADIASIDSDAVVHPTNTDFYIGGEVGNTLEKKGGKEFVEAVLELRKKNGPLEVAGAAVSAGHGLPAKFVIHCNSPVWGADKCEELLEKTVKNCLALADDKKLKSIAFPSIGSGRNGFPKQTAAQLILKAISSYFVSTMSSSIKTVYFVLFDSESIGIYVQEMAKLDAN
UniProt P36969, sequence (P36969 whole entry, looked up): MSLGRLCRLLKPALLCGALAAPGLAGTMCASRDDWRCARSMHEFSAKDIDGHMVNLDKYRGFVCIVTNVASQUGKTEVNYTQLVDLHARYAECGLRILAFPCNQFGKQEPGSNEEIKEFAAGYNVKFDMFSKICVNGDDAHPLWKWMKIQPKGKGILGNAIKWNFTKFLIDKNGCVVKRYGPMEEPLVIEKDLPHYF
UniProt Q14103, sequence (Q14103 whole entry, looked up): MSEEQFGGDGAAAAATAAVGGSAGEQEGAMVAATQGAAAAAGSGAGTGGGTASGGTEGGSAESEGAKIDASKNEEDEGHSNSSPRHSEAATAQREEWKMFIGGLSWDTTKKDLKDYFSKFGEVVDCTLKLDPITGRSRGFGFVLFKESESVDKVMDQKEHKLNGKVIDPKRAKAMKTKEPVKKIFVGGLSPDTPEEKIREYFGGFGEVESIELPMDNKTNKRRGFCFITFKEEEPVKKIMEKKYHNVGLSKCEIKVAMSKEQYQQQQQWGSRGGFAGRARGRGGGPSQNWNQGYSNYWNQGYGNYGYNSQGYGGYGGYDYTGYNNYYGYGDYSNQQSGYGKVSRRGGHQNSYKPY
UniProt Q92805, sequence (Q92805 whole entry, looked up): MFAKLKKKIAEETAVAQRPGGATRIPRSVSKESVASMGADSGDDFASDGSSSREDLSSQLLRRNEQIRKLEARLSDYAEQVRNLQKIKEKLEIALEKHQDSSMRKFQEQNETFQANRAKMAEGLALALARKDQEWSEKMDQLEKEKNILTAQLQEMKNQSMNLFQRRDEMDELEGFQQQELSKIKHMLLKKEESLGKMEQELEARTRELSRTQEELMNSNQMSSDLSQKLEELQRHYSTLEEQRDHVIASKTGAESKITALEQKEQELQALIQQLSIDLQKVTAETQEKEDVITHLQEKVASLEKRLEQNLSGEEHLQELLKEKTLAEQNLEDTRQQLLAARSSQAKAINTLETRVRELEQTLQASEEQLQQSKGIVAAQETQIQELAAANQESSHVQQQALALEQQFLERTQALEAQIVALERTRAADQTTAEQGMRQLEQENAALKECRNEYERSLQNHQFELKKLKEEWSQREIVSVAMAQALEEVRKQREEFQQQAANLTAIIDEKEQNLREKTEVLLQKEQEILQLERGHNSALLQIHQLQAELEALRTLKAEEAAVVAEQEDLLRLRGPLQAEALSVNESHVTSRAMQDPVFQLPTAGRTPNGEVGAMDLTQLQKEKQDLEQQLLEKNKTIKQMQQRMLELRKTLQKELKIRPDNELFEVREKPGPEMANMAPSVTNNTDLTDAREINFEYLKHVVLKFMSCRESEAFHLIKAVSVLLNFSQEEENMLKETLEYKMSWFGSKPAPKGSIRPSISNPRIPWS
UniProt P26583, sequence (P26583 whole entry, looked up): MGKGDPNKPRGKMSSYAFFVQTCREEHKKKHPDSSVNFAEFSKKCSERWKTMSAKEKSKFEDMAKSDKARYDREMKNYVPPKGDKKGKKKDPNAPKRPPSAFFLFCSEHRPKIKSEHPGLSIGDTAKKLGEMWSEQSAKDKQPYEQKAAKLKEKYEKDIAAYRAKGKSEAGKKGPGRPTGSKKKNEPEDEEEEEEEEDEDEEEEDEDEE
UniProt Q7Z5Y7, sequence (Q7Z5Y7 whole entry, looked up): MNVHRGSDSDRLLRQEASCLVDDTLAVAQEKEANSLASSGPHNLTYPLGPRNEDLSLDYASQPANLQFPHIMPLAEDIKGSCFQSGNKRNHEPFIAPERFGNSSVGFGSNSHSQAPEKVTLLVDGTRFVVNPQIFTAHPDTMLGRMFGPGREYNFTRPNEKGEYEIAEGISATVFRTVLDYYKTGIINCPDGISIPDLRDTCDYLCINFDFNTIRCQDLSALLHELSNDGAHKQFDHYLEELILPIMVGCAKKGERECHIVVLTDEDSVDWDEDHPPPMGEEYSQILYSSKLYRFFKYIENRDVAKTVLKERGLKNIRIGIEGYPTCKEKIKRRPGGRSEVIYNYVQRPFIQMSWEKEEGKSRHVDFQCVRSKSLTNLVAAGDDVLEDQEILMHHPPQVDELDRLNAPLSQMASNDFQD
UniProt Q9BUE6, sequence (Q9BUE6 whole entry, looked up): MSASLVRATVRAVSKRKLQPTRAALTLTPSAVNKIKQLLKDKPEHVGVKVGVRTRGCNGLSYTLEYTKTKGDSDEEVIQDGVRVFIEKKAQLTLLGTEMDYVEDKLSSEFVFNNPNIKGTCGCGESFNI

Target	log2 fold change (erlotinib)	log2 fold change [1]	log2 fold change [2]	log2 fold change [3]	log2 fold change [4]	log2 fold change [5]	log2 fold change [6]	log2 fold change [7]	log2 fold change [8]	log2 fold change (IRAK-1-4 Inhibitor I)	log2 fold change (ibrutinib)	log2 fold change [9]	log2 fold change (ralimetinib)	log2 fold change [10]	log2 fold change [11]	log2 fold change [12]	log2 fold change [13]	log2 fold change [14]	log2 fold change [15]	log2 fold change [16]
INTS5 (UniProt Q6P9B9)	0.002	-0.061	-0.082	-0.04	0.068	-0.072	-0.098	-0.001	0.247	-0.015	0.051	0.056	0.051	-0.038	-0.06	-0.013	0.021	0	0.039	0.003
HARS (UniProt P12081)	-0.034	0.006	-0.002	0.021	-0.036	-0.005	0.019	-0.016	0.001	-0.002	-0.049	0.022	-0.002	0.015	-0.039	-0.015	0.008	0.005	0.008	0.005
HAUS8 (UniProt Q9BT25)	0.007	-0.007	0.007	0.016	-0.06	-0.029	0.142	0.001	0.062	0.015	0.049	-0.01	0.054	0.011	-0.012	-0.044	-0.062	0.003	0.033	0.036
GPX4 (UniProt P36969)	0.02	0.051	-0.037	-0.016	0.04	-0.029	-0.06	0.024	0.021	0.012	-0.013	0.01	0.011	0.018	-0.004	0.006	-0.002	0.014	0.003	0.039
H2AFY (UniProt O75367)	0.02	-0.026	0.049	0.069	0.013	0.069	0.081	-0.051	-0.113	0.02	0.051	-0.056	-0.025	-0.043	0	-0.003	-0.148	-0.053	-0.033	-0.001
IRF2BPL (UniProt Q9H1B7)	0.024	0.102	0.037	0.022	-0.034	0.002	-0.008	-0.002	0.027	-0.027	0.052	0.004	0.039	0.026	-0.026	0.02	-0.018	0.045	0.029	-0.038
ILK (UniProt Q13418)	0.112	0.025	0.019	0.012	0.002	-0.018	-0.04	0.029	-0.035	0.045	0.017	0.006	0	-0.022	-0.007	0.013	-0.02	0.049	-0.001	0.057
HNRNPD isoform 3 (UniProt Q14103)	-0.056	-0.133	-0.1	-0.181	-0.036	-0.11	0.021	0.108	-0.043	-0.057	-0.081	-0.065	-0.046	0.104	-0.026	-0.096	-0.052	0	0.036	-0.007
ILRUN (UniProt Q9H6K1)	-0.004	0.056	0.004	-0.018	0.016	0.018	0.011	0.006	0.033	0.02	-0.002	-0.011	0.001	-0.019	0.007	0.035	-0.03	0.009	0.018	0.02
GMPS (UniProt P49915)	0.014	-0.025	0.004	0.029	-0.013	-0.007	-0.009	-0.003	0.017	-0.004	-0.034	0.003	0.009	0.013	0.006	-0.032	0.025	-0.024	0.015	0.02
GLB1 (UniProt P16278)	0.004	-0.027	0.004	0.039	-0.011	0.016	-0.086	-0.003	0.031	0.016	0.002	-0.008	-0.005	-0.03	0.003	-0.009	-0.001	-0.011	0.025	0.015
GOLGA1 (UniProt Q92805)	0.029	0.09	-0.002	-0.004	0.021	0	0.124	0.018	0.038	0.017	0.128	0.008	-0.024	-0.018	-0.019	0.081	0.027	-0.023	0.019	0.034
KCTD20 (UniProt Q7Z5Y7)	0.072	-0.145	-0.006	0	0.001	0.063	0.038	0.081	0.083	0.048	0.109	0.071	0.099	-0.009	0.044	0.062	0.034	-0.001	0.105	-0.051
HMGB2 (UniProt P26583)	-0.007	0.039	0.007	0.008	-0.017	0.046	0.013	0.014	-0.008	-0.026	-0.038	0.012	-0.034	0.026	0.014	-0.013	-0.001	-0.035	0.015	-0.004
KHDRBS1 (UniProt Q07666)	-0.013	0.001	-0.035	0.009	-0.038	0.006	-0.016	0.026	0.037	-0.013	0.023	-0.517 (active)	-0.021	-0.009	0.016	0.023	0.007	-0.026	0	0.044
ISCA1 isoform 2 (UniProt Q9BUE6)	-0.025	-0.036	0.021	-0.007	-0.04	-0.033	-0.013	0.003	-0.031	0.031	0.049	-0.001	0.04	-0.028	-0.069	-0.276	-0.006	0.031	-0.029	-0.016
